Screening results (PubChem)
Compounds with a hit are over-represented: about 1.9% of the library has one in this group of screens.
NCF1 inh = p47phox/p22phox peptide binding inhibitors, primary screen, biochemical, uHTS, NADPH oxidase regulatory subunit; Neutrophil cytosol factor 1 (Homo sapiens), P14598; fluorescence polarization, 2 h; inhibition, % at 24.7 µM; 220,000 tested, 0.53% active;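 active = inhibition above about 30%, limit read from the data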
Target sequence (P14598 whole entry, looked up): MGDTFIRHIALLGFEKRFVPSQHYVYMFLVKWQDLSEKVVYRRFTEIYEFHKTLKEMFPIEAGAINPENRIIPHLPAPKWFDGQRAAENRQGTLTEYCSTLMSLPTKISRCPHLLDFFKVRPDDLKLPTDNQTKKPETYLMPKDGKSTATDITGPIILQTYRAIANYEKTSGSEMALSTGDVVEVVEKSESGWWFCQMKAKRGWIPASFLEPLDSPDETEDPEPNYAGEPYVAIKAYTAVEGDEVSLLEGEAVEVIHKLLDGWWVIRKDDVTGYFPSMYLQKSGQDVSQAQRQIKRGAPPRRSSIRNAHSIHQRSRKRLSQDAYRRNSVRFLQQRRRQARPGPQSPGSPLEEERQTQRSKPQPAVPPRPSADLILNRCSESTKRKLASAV
HMGR II inh = inhibitors of E. faecalis class II HMGR, primary screen, biochemical, Enterococcus faecalis; purified E. faecalis HMGR, NADPH absorbance 340 nm kinetic; 190,000 tested, 0.41% active; inhibition, % at 10 µM;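 active = inhibition above a set limit, the median over all tested compounds plus 3 SD, cut at about 9.5% in these data; inconclusive = no clear call, values can overlap the other calls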;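 also: enzyme runs in reverse so mevalonate oxidation gives rising NADPH absorbance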
dFosB act-1 = activators of delta FosB homodimer, primary screen, biochemical, fluorescence polarization, TAMRA-CDK5 oligo, single point. Protein FosB (Mus musculus), P13346. activation, % at 25 µM. purified delta FosB; percent of positive-control signal above neutral wells. 340,000 tested, 0.99% active;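 active = mean activation above about 17%, with every replicate also reaching it, limit read from the data, passing the limit was not always enough; inconclusive = only one of the two conditions met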
14-3-3 Bad inh = inhibitors of 14-3-3 zeta/Bad binding, primary screen, biochemical, TR-FRET, bovine 14-3-3 zeta; 14-3-3 protein zeta/delta (Bos taurus), P63103; inhibition, % at 21.7 µM; AID 781, 2007; TR-FRET 14-3-3zeta/Dy647-pBad peptide displacement, 1 h; 220,000 tested, 0.71% active;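 active = inhibition above about 70%, limit read from the data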
Target sequence (P63103 whole entry, looked up): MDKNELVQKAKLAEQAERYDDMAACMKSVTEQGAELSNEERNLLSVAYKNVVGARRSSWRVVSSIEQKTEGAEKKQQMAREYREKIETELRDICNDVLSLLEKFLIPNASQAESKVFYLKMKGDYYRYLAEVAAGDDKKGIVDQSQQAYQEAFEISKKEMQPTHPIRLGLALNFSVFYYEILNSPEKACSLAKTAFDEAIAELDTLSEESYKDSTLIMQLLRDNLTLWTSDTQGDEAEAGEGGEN
dFosB act-2 = activators of mouse delta FosB DNA binding, confirmation, biochemical, fluorescence polarization, TAMRA-CDK5 oligo, cherry-picked samples. shares compounds with dFosB act-1. purified delta FosB; normalised: neutral wells 0, positive control 100. activation, % at 24.9 µM. 2,400 tested, under 10 active;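 active = highest replicate activation at or above 34% and every replicate reaching that threshold; inconclusive = meets only one of the two criteria; inactive = meets neither criterion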;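 also: higher polarization means more probe DNA bound by delta FosB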
Large screens that a line does not name were inactive (follow-up assays come after a bar, where shown).

Cc1nn(CC(=O)Nc2ccc(Cl)cc2)c(=O)c2cc(-c3ccccc3)nn12	dFosB act-1 30.0 (no result: NCF1 inh, HMGR II inh, 14-3-3 Bad inh) | dFosB act-2 inactive
CC(=O)Nc1ccc(-n2nnnc2SCC(=O)Nc2cccc(NC(=O)c3ccco3)c2)cc1	dFosB act-1 33.0 (no result: HMGR II inh) | dFosB act-2 inactive
COc1ccccc1-c1csc(-n2ncc(C#N)c2N)n1	none (no result: NCF1 inh, HMGR II inh, 14-3-3 Bad inh)
COc1ccc(NC(=O)Cn2ncn3nc(-c4ccc(OC)cc4)cc3c2=O)cc1	dFosB act-1 63.2 (no result: NCF1 inh, HMGR II inh, 14-3-3 Bad inh) | dFosB act-2 inactive
CCCCNS(=O)(=O)c1ccc(OC)c(C)c1	none
Cc1ccc(N/C(=C\C(=O)c2ccccc2)C(=O)O)cc1	none
Cc1cccc(-c2nsc(SCC(=O)Nc3ccc4c(c3)OCO4)n2)c1	dFosB act-1 20 | dFosB act-2 inactive
CCN(C(=O)COC(=O)c1ccc(N2C(=O)c3ccccc3C2=O)cc1)C1CCS(=O)(=O)C1 (stereo not drawn)	none
O=C(Nc1cccc(S(=O)(=O)N2CCCC2)c1)c1ccc2c(c1)OCO2	none
CCOc1ccc2nc(C)cc(Nc3ccc4c(c3)OCCO4)c2c1	dFosB act-1 43.5 | dFosB act-2 inactive
O=C(Nc1ccc2c(c1)OCO2)c1ccccc1	none (no result: NCF1 inh, HMGR II inh, 14-3-3 Bad inh)
COc1cccc(C(=O)NCC(=O)OCC(=O)C(C)(C)C)c1	none
CCOC(=O)c1c(CSC(=N)N)n(C)c2cc(Br)c(OC(C)=O)cc12	none (no result: HMGR II inh)
O=C(Nc1cccc(S(=O)(=O)N2CCCCC2)c1)c1c2c(nc3ccccc13)CCN(Cc1ccccc1)C2	dFosB act-1 52 | dFosB act-2 inactive
Cc1cc(OCC(=O)Nc2cc(-c3nn4c(C)nnc4s3)ccc2C)ccc1Cl	dFosB act-1 37.7 | dFosB act-2 inactive
COc1ccc2cc(C(=O)Nc3ccc(F)cc3)sc(=O)c2c1OC	dFosB act-1 33.5 | dFosB act-2 inactive
O=C(NC(NC(=S)Nc1c(Cl)cccc1Cl)C(Cl)(Cl)Cl)OCc1ccccc1 (stereo not drawn)	dFosB act-1 16.3 | dFosB act-2 inactive
O=C1c2cccc3cccc(c23)C(=O)N1OS(=O)(=O)c1ccc(Br)cc1	none
O=C(COC(=O)c1ccccc1F)Nc1ccc2c(c1)OCCO2	none (no result: NCF1 inh, HMGR II inh, 14-3-3 Bad inh)
Cc1nn(-c2ccc(F)cc2)c(Cl)c1/C=N/NC(=O)c1cccs1	dFosB act-1 39.1 | dFosB act-2 inactive
Cc1ccn2c(Nc3ccccc3C)c(-c3ccccn3)nc2c1	none
NNc1nc(Nc2ccc([N+](=O)[O-])cc2)nc(N2CCCCCC2)n1	dFosB act-1 67.2 (no result: NCF1 inh, HMGR II inh, 14-3-3 Bad inh) | dFosB act-2 inactive
O=C(Nc1ccc([N+](=O)[O-])cc1Br)c1cc2ccccc2nc1Cl	dFosB act-1 112.8 (no result: HMGR II inh) | dFosB act-2 inactive
O=C(CSc1nnnn1-c1ccc(Cl)cc1)NC(=O)Nc1ccc2c(c1)OCCO2	dFosB act-1 21.2 | dFosB act-2 inactive
Cn1nc(-c2ccc(C(=O)Nc3ccc(F)cc3)cc2)c2ccccc2c1=O	dFosB act-1 51.4 | dFosB act-2 inactive
Cc1nnc(N2C(=O)c3ccc(Br)cc3C2=O)s1	none (no result: NCF1 inh, HMGR II inh, 14-3-3 Bad inh)
CCOc1cc2[nH]c(=S)n(Cc3ccc(C(=O)NCCN(CC)CC)cc3)c(=O)c2cc1OCC	dFosB act-1 25 (no result: NCF1 inh, HMGR II inh, 14-3-3 Bad inh) | dFosB act-2 inactive
O=C(N/N=C/c1ccc(-c2ccccc2Cl)o1)c1ccccc1	dFosB act-1 32.0 | dFosB act-2 inactive
CC(C)COc1ccc(-c2nn(-c3ccccc3)cc2C(=O)Nc2nccs2)cc1	dFosB act-1 38.6 | dFosB act-2 inactive
COC(=O)c1ccc(C2c3c(n[nH]c3C)C(=O)N2c2ccc(C)cc2)cc1 (stereo not drawn)	none
CNCCOc1ccccc1-c1ccccc1	none
COCCn1c(NCc2ccc(C)cc2)nc2c1c(=O)[nH]c(=O)n2C	none
O=C(Cc1ccccc1[N+](=O)[O-])Nc1cccc(S(=O)(=O)NC2=NCCCCC2)c1	none (no result: NCF1 inh, HMGR II inh, 14-3-3 Bad inh)
Cc1n[nH]c(=S)n(NC(=O)CC(=O)Nn2c(=S)[nH]nc(C)c2=O)c1=O	none
COc1ccc(C=C2C=C(C(C)(C)C)C(=O)C(C(C)(C)C)=C2)cc1OC	none (no result: NCF1 inh, HMGR II inh, 14-3-3 Bad inh)
O=C(Nc1ccc(Oc2ncnc3cc(Cl)ccc23)nc1)Nc1cccc(C(F)(F)F)c1	dFosB act-1 39.7 (no result: HMGR II inh) | dFosB act-2 inactive
O=C(CCNC(=O)Cn1ccc2ccccc2c1=O)NCCc1ccc(Cl)cc1	dFosB act-1 33.2 | dFosB act-2 inactive
CC1Nc2ncnc(N3CCc4ccccc4C3)c2N(Cc2ccc(Br)cc2)C1=O (stereo not drawn)	dFosB act-1 51.0 (no result: NCF1 inh, HMGR II inh, 14-3-3 Bad inh) | dFosB act-2 inactive
COc1cc2[nH]c(=O)c(C(=O)NCCCN3CCCCC3)c(O)c2cc1OC	dFosB act-1 26 | dFosB act-2 inconclusive
Cc1cc(C)n(/N=C/c2ccccc2)c(=O)c1C#N	none
CCc1ccccc1NC(=O)c1cc(S(=O)(=O)N2CCc3ccccc32)cn1C	dFosB act-1 26 (no result: NCF1 inh, HMGR II inh, 14-3-3 Bad inh) | dFosB act-2 inactive
NC(=O)C1CCN(c2ccc([N+](=O)[O-])cc2Cl)CC1	none
Cn1c(=O)c2ncn(CC(=O)Nc3nc(-c4ccc(Cl)cc4)cs3)c2n(C)c1=O	dFosB act-1 24.4 | dFosB act-2 inactive
COc1ccc(-n2c(C)cc(/C=C3\SC(=S)N(Cc4ccco4)C3=O)c2C)cc1	none
COc1ccc(CCNC(=O)c2ccc(Cl)cc2Cl)cc1OC	none
CC(=O)n1cc(/C=N/NC(=O)c2cccc(O)c2)c2ccccc21	dFosB act-1 27.4 (no result: NCF1 inh, HMGR II inh, 14-3-3 Bad inh) | dFosB act-2 inactive
O=C(Nc1cccc(O)c1)c1ccc(NC(=O)C2CCCO2)cc1 (stereo not drawn)	none (no result: NCF1 inh, HMGR II inh, 14-3-3 Bad inh)
CC(=O)Nc1ccc(NC(=O)c2cc(-c3ccc(C)c(C)c3O)n[nH]2)cc1	dFosB act-1 68.2 (no result: NCF1 inh, HMGR II inh, 14-3-3 Bad inh) | dFosB act-2 inactive
Nc1ccc(Cc2ccc([N+](=O)[O-])cc2)cc1	none (no result: NCF1 inh, HMGR II inh, 14-3-3 Bad inh)
COc1ccc([N+](=O)[O-])cc1NC(=O)CCNC(=O)Cn1ccc2ccccc2c1=O	dFosB act-1 19 | dFosB act-2 inactive
Cc1c(Cl)cccc1NC(=O)CC1Sc2ccccc2NC1=O (stereo not drawn)	dFosB act-1 46 (no result: HMGR II inh) | dFosB act-2 inactive
Cc1cc(NS(=O)(=O)c2ccc(NC(=O)NC3CCCCC3)cc2)no1	none
COc1cc(/C=N/NC(=O)c2cccnc2)ccc1OCC(=O)Nc1c(C)cc(C)cc1C	dFosB act-1 25.6 | dFosB act-2 inactive
COCCn1c(N)c(N(Cc2ccccc2)C(=O)c2ccc(-c3ccc(Cl)cc3)o2)c(=O)[nH]c1=O	dFosB act-1 23.2 (no result: NCF1 inh, HMGR II inh, 14-3-3 Bad inh) | dFosB act-2 inactive
NC(=O)Cn1cc(/C=N/NC(=O)c2ccc(Cn3cc(Cl)cn3)o2)c(-c2ccccc2)n1	dFosB act-1 36 (no result: NCF1 inh, HMGR II inh, 14-3-3 Bad inh) | dFosB act-2 inactive
CS(=O)(=O)N1CCN(Cc2ccccc2C(F)(F)F)CC1	none
